# Screening results: PubChem BioAssay, The Scripps Research Institute Molecular Screening Center
# An excerpt weighted towards active compounds, which were near 2.3% of everything screened.
# M1 PAM parental: nonselective calcium activators in parental CHO-K1 cells, primary screen, counter-screen for M1 PAM project, cell-based, Fluo-8 calcium fluorescence, full deck, 1536-well; hit rate 0.02% among 360,000; activation, % at 3 µM; AID 602247, 2012; ATP EC20; 0% at ATP EC20, 100% at ATP max;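 active = activation above the run cutoff, the mean activation of all test compounds plus 3 SD, cut at about 40% in these data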;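 also: peak over basal fluorescence ratio in a 140 s read after ATP addition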
# M1 antag: human M1 muscarinic receptor antagonists, primary screen, CHO-K1 cells, Fluo-8 calcium fluorescence, 1536-well | Muscarinic acetylcholine receptor M1 (Homo sapiens), P11229 | CHO-K1 hM1, ACh EC80 antagonist | inhibition, % at 3 µM | hit rate 1.3% among 360,000 | AID 588852, 2011;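 active = percent inhibition above its own plate's cutoff, namely the mean of that plate's compound wells plus 3 SD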;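 also: peak over basal fluorescence ratio during 140 s after agonist addition; 0% = ACh EC80 plus DMSO and 100% = DMSO alone without agonist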
# Target sequence (P11229 whole entry, looked up): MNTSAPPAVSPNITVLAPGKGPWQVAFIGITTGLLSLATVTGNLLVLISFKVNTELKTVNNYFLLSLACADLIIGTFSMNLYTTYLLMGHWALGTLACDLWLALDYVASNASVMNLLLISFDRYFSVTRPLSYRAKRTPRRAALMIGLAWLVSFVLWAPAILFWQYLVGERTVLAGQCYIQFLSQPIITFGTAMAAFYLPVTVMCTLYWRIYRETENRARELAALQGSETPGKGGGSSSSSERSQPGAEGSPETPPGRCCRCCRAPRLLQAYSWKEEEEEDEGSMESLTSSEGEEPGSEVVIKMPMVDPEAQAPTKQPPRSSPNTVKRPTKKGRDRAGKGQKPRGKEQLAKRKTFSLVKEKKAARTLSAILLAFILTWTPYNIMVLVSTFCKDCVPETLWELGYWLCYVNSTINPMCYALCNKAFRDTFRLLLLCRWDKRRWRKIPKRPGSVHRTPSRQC
# CHO-K1 Ca ag: counter-screen for M1 agonists: effect in parental CHO-K1 cells; hit rate 0.48% among 360,000; activation, % at 3 µM; Fluo-8 calcium fluorescence; scaled to maximal ATP response, vehicle zero; in the data active = activation above about 15%;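 also: untransfected CHO-K1 host cells lacking M1 receptor as counterscreen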
# M1 PAM: human M1 muscarinic receptor positive allosteric modulators, primary screen, CHO-K1 cells, Fluo-8 calcium fluorescence, 1536-well; hit rate 0.088% among 360,000; activation, % at 3 µM; CHO-K1 hM1, ACh EC20; 0% = ACh EC20, 100% = maximal ACh; AID 588819, 2011; in the data active = activation above about 19%, passing the limit was not always enough
# M1 ag: human M1 muscarinic receptor agonists, primary screen, Fluo-8 calcium fluorescence, CHO-K1 cells, HTS; CHO-K1 hM1, agonist mode; 0% DMSO, 100% acetylcholine EC100; activation, % at 3 µM; hit rate 0.33% among 360,000;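 active = activation above the run's mean compound activation plus 3 SD, cut at about 16% in these data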;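 also: peak over basal fluorescence ratio within a 140 s kinetic read after compound addition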
# CHO-K1 Ca antag: counter-screen for M1 antagonists: effect in parental CHO-K1 cells; hit rate 0.6% among 360,000; inhibition, % at 3 µM; ATP-induced calcium, Fluo-8 fluorescence;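 active = inhibition above a per-plate cutoff, the plate's mean sample inhibition plus 3 SD, cut at about 24% in these data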;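 also: 0% = DMSO plus EC80 ATP and 100% = DMSO alone without ATP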
# Active calls of the source: *.
SMILES,M1 PAM parental,M1 antag,CHO-K1 Ca ag,M1 PAM,M1 ag,CHO-K1 Ca antag
CCN(Cc1ccc2c(c1)OCCO2)C(=O)CN1C(=O)NC2(CCCCC2)C1=O,27,-8,0,1,-5,-30
CCN1CCN(Cc2nc3cc(NC(=O)COc4ccc([N+](=O)[O-])cc4)ccc3n2C)CC1,3,61*,0,-16,-6,-20
COc1ccc(-c2cc(-c3nc4ccccn4c3NCc3ccccc3)ccc2OC)cc1,-22,87*,11,-32,4,52*
CC1CCC(C(C)C)C(OC(=O)C[n+]2cccc(C(N)=O)c2)C1 (centres undefined),12,-14,-1,-7,-6,-1
CSc1ccc(CN(C)C(=O)C(c2ccccc2)c2ccccc2)cc1,19,20,1,-6,-7,-1
Cc1cnc(NC(=O)c2c(Cl)cnn2C)s1,-14,-20,1,20,-2,-4
CC1CCCC(NC(=O)c2ccc3c(SCC(=O)O)c4c(nc3c2)CCC4)C1C (centres undefined),11,39*,0,-6,-2,-11
Cc1ccc(C(=O)NCc2ccc3c(c2)OCO3)cc1Cl,-19,16,0,-3,-3,24*
CSc1ccc(CN2CCC(C)(Oc3ccc(CC#N)cc3)C2)cc1 (centres undefined),14,29*,3,-24,-8,-15
COc1ccc(C(=O)Nc2ccccc2Cc2ccccc2)c(OC)c1,52*,2,1,-6,-6,-23
Cc1cc(-n2c(C)cc(C(=O)CSc3ncnc4ccccc34)c2C)no1,8,28*,3,-7,2,19
O=C(Nc1ccnn1C1CCN(C2CCC2)CC1)c1ccccc1Cl,9,-15,1,8,-5,46*
COc1ccccc1OCCCCN1CCN(C(c2ccccc2)c2ccccc2)CC1,9,86*,2,-20,-7,-5
CCC(c1nnnn1-c1ccc2c(c1)OCCO2)N1CCN(C/C=C/c2ccccc2)CC1 (centres undefined),7,20,6,-17,-3,-2
C[C@H](CO)N1C[C@H](C)[C@@H](CN(C)C(=O)c2ccc3c(c2)OCO3)Oc2cc(/C=C/c3ccccc3)ccc2S1(=O)=O,24,1,5,-6,0,-5
COC(=O)c1c(C)[nH]c(C(=O)C(C)OC(=O)c2cc(C)oc2C)c1C (centres undefined),-25,28*,7,-16,-1,11
CN(C)S(=O)(=O)c1ccc(Cl)c(C(=O)Nc2cccc3ncccc23)c1,-10,2,3,-4,-5,-10
CC1CCCN(S(=O)(=O)c2ccc(C(=O)Nc3nnc(-c4ccccn4)o3)cc2)C1 (centres undefined),-9,0,0,0,-4,18
Cc1nn(CC(=O)NCCN2CCCCCC2)c(=O)c2nn(-c3ccccc3)c(C)c12,-14,24,-1,-26,-14,-3
CCOC(=O)c1ccc(CNCc2ccccc2)cc1,7,52*,0,-24,-12,4
COc1cc(OCc2ccc(C)cc2)ccc1CNC[C@H]1O[C@@H](n2cnc(C(N)=O)n2)[C@H](O)[C@@H]1O,2,-8,0,-5,0,9
Cc1ccc(NC2=NCC(Cc3ccc(Br)cc3)S2)cc1 (centres undefined),29,38*,10,-26,-9,-8
COc1ccc2c(c1)Sc1ccccc1N2CCN(C)C,20,48*,1,-22,-4,-5
CC1CCCN(S(=O)(=O)c2ccc(NC(=O)Cc3ccc(S(=O)(=O)N4CCOCC4)s3)cc2)C1 (centres undefined),-32,3,0,3,0,25*
